An excerpt weighted towards active compounds, which were near 12% of everything screened.
Shiga inhibitor: inhibitors of Shiga toxin in Vero cells; Vero cells, Shiga toxin protein synthesis inhibition reporter; inhibition, % at 38.7 µM; 290,000 compounds, 9.2% hits; in the data active = inhibition mostly above about 28%, no sharp cut-off; inactive = mostly below about 43%; also: 0% is about no effect
Sm TGR block: S. mansoni TGR enzyme inhibition; purified TGR, DTNB reduction, TNB absorbance 405 nm; Potency, µM (series often up to 114 µM), without a hit: at the highest dose activity change, negative = inhibition, actives largely listed as inhibitors; 360,000 compounds, 3% hits; AID 485364; active = well fitted inhibition curve with a large enough effect; inconclusive = small, poorly fitted or top-dose-only effect; inactive = no such curve, though single readings can be large or run the other way; also: potency is read from the fitted curve at half-maximal effect; % is scaled to controls: 0 for no effect and ±100 for the full control effect; nearly all actives have a fitted effect of over 60% in size
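TGR 20 nM + NADPH 100 uM (dispensed conc.), cpd preinc 15 min RT; start with NADPH (500 uM addition) then DTNB (15 mM addition). Kinetic TNB absorbance, 405 nm filter. Four-parameter Hill fit across titration.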
FMDV inh: antivirals against foot and mouth disease virus; FMDV antiviral cell-based qHTS; Potency, µM (titrated, usually from 57.9 µM), for the others: top-dose activity change, negative = inhibition, actives largely listed as inhibitors; 410,000 compounds, 1.2% hits; AID 1159524; calls by dose curve; tested in HEK293T cells; also: read-out not given here; potency is read from the fitted curve at half-maximal effect; % is scaled to controls: 0 for no effect and ±100 for the full control effect; nearly all actives have a fitted effect of over 45% in size
Cycloheximide cs: counter-screen for Shiga toxin inhibitors: cycloheximide protein synthesis inhibition. cell reporter, cycloheximide protein synthesis inhibition counterscreen. max response, %. 300,000 compounds, 12% hits. AID 2314; in the data active = max response mostly above about 13%, no sharp cut-off; inactive = mostly below about 14%; also: read at 38.3 µM for the half of the compounds with a filed dose; 0% is about no effect
The depositor's hits bear a star; ? = inconclusive; . = no result given; + = active, no number; [ ] = another dose, or the depositor's remark.

SMILES	Shiga inhibitor	Sm TGR block	FMDV inh	Cycloheximide cs
CCOc1ccccc1OCC(=O)Nc1nc2ccccc2[nH]1	52*	3%	13%	22*
COc1ccc(Cn2c(C(=O)O)c(CNC3CCC(C)CC3)c3ccc(C)cc32)cc1 (stereo not drawn)	.	0%	-10%	.
C=CCNc1cnn(-c2ccccc2)c(=O)c1Cl	79	.	37%	18*
COc1ccc(CC(=O)OCC(=O)c2ccc(OC)c(OC)c2)cc1	.	8%	-21%	.
O=C(Nc1ccc(F)cc1)c1c(Cl)nc2ccccn12	73*	18%	29%	31*
O=C(Nc1ccc(Cl)c(Cl)c1)Nc1ccccc1C(=O)O	41	.	-70%	30*
O=C(NN=C1CCCC1)c1n[nH]c2c1CCC2	27	0%	52%	24*
CC1CCOC(c2coc3ccccc3c2=O)O1 (stereo not drawn)	54*	-7%	9%	59*
Cc1cccc(/C=N\NC(=O)c2ccc(Cl)cc2)c1O	82*	2%	-3%	62*
CSCC[C@H](NC(=O)[C@H](CC(C)C)NC(=O)CNC(=O)[C@H](Cc1ccccc1)NC(=O)[C@H](Cc1ccccc1)NC(=O)[C@H](CCC(N)=O)NC(=O)[C@H](CCC(N)=O)NC(=O)[C@@H]1CCCN1C(=O)[C@H](CCCCN)NC(=O)[C@@H]1CCCN1C(=O)[C@@H](N)CCCN=C(N)N)C(N)=O	-3	.	.	-7
Cc1cccc(OCC(=O)Nc2ccc(N3CCN(C(=O)c4ccco4)CC3)cc2)c1	17	12%	16µM*	-2
O=S(=O)(c1ccccc1)c1nc(-c2ccco2)oc1NCCN1CCOCC1	-15	?	0%	6
Cc1nc(/C=C/c2ccccc2)cc(/C=C/c2ccccc2)n1	63*	-15%	31%	30*
CCOc1ccc(-c2csc(NC(=O)c3ccco3)n2)cc1	98	-33%	39%	39*
O=C(Nc1ccc2oc(=O)ccc2c1)c1ccc(-c2cccc(Cl)c2)o1	-4	22µM*	-17%	-2
CCOC(=O)C1CCN(C2CC(=O)N(c3cccc(Cl)c3)C2=O)CC1 (stereo not drawn)	-8	-48%	.	15
Cc1ccccc1OCc1csc(N)n1	33	9%	21%	16*
COCCN1CCc2nc(SCC(=O)Nc3ccc(C)c(Cl)c3)[nH]c(=O)c2C1	.	-3%	-10%	.
CCC(=O)N1CCc2cc(Br)cc(S(=O)(=O)NCc3ccco3)c21	106*	35µM*	60%	35*
NS(=O)(=O)c1ccc2nc(NC(=O)c3ccc(Br)o3)sc2c1	50*	0%	52%	24*
Cc1cc(C)cc(NC(=O)CCS(=O)(=O)c2cccc3nsnc23)c1	.	-8%	1%	.
O=C(Nc1ccccn1)c1ccc2c(c1)OCCO2	39	-3%	?	26
Cc1ccccc1CSCC(=O)NCCSc1ccccn1	33	-11%	20%	22*
Cn1nnnc1Sc1ncnc2scc(Br)c12	.	.	22µM*	.
CC(C)(C)OC(=O)N(Cc1ccccc1)Cc1ccc(OCc2cccc(NC(=O)C3CC3)c2)cc1	.	.	14µM*	.
SMILES	Shiga inhibitor	Sm TGR block	FMDV inh	Cycloheximide cs
O=C(c1cc(COc2ccc(F)cc2Cl)on1)N1CCCCCC1	89*	11%	42%	53*
Cc1ccc(N2CC(NC(=O)Cc3cccs3)CC2=O)cc1C (stereo not drawn)	.	0%	2%	.
COc1cc(NC(=O)NCCn2nnc3cc(S(=O)(=O)N(C)C)ccc32)cc(OC)c1	.	-5%	6%	.
O=C(c1noc2c1CCc1ccccc1-2)N1CCOCC1	43*	0%	65%	36*
CCCS(=O)(=O)Nc1cc(-c2cn3cccc(C)c3n2)ccc1C	.	1%	0%	.
COCCCNC(=O)c1sc2nc(C)c(C(=O)Nc3ccc(C)cc3C)c(-c3ccc(Cl)cc3)c2c1N	.	-5%	?	.
CN(C)C(=O)NC(Nc1cccc([N+](=O)[O-])c1)C(Cl)(Cl)Cl (stereo not drawn)	85	20µM*	-18%	-6
N#CC(C#N)=C1C=CC=CN1/C(=C\c1ccccc1Cl)C(=O)c1ccccc1	-4	0.28µM*	?	-2
CCc1ccc(S(=O)(=O)c2nnn3c2nc(Nc2cc(OC)cc(OC)c2)c2cc(Cl)ccc23)cc1	.	6%	16%	.
COC(=O)c1cccc(C(=O)N2CCCC(CNC(=O)c3ccccc3Cl)C2)c1 (stereo not drawn)	33	-12%	0%	23
COc1ccc2cc3cc(C(=O)NCC4CCCO4)oc3nc2c1 (stereo not drawn)	46*	1%	-16%	19
COc1cccc2cc(CC(=O)c3ccccc3)c(=O)oc12	44*	-17%	0%	18
CCN(CCn1cccn1)C(=O)CCc1nnc(C2CCCCC2)o1	38*	3%	9%	12*
CC(C)(C)c1ccc(OCCOCCn2cnc3ccccc3c2=O)cc1	55	6%	-4%	35*
COc1ccc(/C=C/C(=O)c2ccc(NC3=NCCCS3)cc2)cc1OC	-13	-3%	16µM*	-1
CCNC(=O)COC(=O)c1ccc(-c2nc3ccccc3s2)s1	99*	-8%	6%	34*

Bioassay records (PubChem BioAssay)
